# According to PubChem BioAssay AID1347413 (National Center for Advancing Translational Sciences (NCATS), 2020):
# Calls of active or inactive are those of the source. Calls follow the shape of the dose curve; as a rule, active = well fitted curve in the direction sought with a large enough effect; inactive = no such curve, though single readings can be large or run the other way.
# Experiment: qHTS to identify inhibitors of the type 1 interferon - major histocompatibility complex class I in skeletal muscle: tertiary screen by RT-qPCR, retest select compounds
# Conditions: C25cl48 myoblasts, IFN-beta, HLA-B RT-qPCR, 24 h
# Source text: Assay Submitter (PI): Travis B. Kinder Ph.D. & James Inglese Ph.D. Assay Development and Screening Technology Laboratory (ADST) National Center for Advancing Translational Sciences (NCATS), Rockville, MD National Institute of Health (NIH), Bethesda, Maryland Idiopathic inflammatory myopathies, collectively referred to as myositis, are a group of rare autoimmune diseases characterized by skeletal muscle inflammation, weakness, and usually accompanied by systemic pathologies of the skin, lungs, or vasculature. Current immunosuppressive therapies and glucocorticoids are often not curative and are accompanied by harsh side effects, especially in children with juvenile myositis. We initiated a drug repurposing and development program to identify more targeted, less toxic therapeutics to treat myositis. Although its cause is not known, muscle from a subset of patients have an abundance of the inflammatory type 1 interferon (IFN) and a down-stream product major histocompatibility complex class I (MHC class I), which are both thought to contribute to damage and weakness. We conducted quantitative high throughput screening (qHTS) on 6,576 compounds (4,679 unique) through a series of cell-based assays to identify those that inhibit the IFN-stimulated expression of MHC class I in muscle precursor cells (myoblasts). […]
structure (smiles),measurement,value
CC(C)[C@]12O[C@H]1[C@@H]1O[C@@]13[C@@]1(C)CCC4=C(COC4=O)[C@@H]1C[C@@H]1O[C@@]13C2=O,Potency,0.654 µM (active)
